According to the supplement of paper PMC6522484:
± gives the standard deviation of the averaged measurements.

Experiments:
DLD1 [1] = test: cell viability (CellTiter-Glo) relative to plate median (fraction of plate median); higher = more viable cells; details: 10 µM, treatment time 24 h
In short: (§1)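 Values are the mean of two independent replicates of luminescence normalised to the plate median with webcellHTS2, using the additive method without log transformation. They come from colorectal cancer cell lines stably transduced with lentiviral TCF/Wnt firefly luciferase reporters (7TFP or TCF4/Wnt), seeded in 384-well plates. After 24 h the cells got kinase inhibitor library compounds at a final 10 µM for 24 h, and parallel plates were read for firefly luciferase or CellTiterGlo on a Tecan F500.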

HCT116 [2] = test: as above; details: 10 µM; treatment time 24 h; reporter: TCF4/Wnt
In short: as §1

SW480 [3] = test: as above; details: 10 µM; treatment time 24 h; reporter: 7TFP
In short: as §1

DLD1 [4] = test: cell viability (CellTiter-Glo) relative to plate median (fraction of plate median); higher = more viable cells; details: 5 µM; treatment time 24 h; reporter: 7TFP
In short: (§2)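 Cells were seeded in 384-well plates; these were colorectal cancer lines stably transduced with lentiviral 7TFP or TCF4/Wnt firefly luciferase reporters. After 24 h, library compounds went in at a final 5 µM, and exposure lasted 24 h. Parallel plates were then read for firefly luciferase or CellTiterGlo luminescence, each well normalised to its plate median, with two independent replicates averaged.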

HCT116 [5] = test: as above; details: 5 µM; treatment time 24 h; reporter: TCF4/Wnt
In short: as §2

SW480 [6] = test: as above; details: 5 µM; treatment time 24 h; reporter: 7TFP
In short: as §2

DLD1 [7] = test: TCF/Wnt firefly luciferase reporter signal relative to plate median (fraction of plate median); higher = higher Wnt reporter signal; details: 5 µM; treatment time 24 h; reporter: 7TFP
In short: as §2

SW480 [8] = test: as above; details: 5 µM; treatment time 24 h; reporter: 7TFP
In short: as §2

DLD1 [9] = test: TCF/Wnt firefly luciferase reporter signal relative to plate median (fraction of plate median); higher = higher Wnt reporter signal; details: 10 µM, treatment time 24 h
In short: as §1

HCT116 [10] = test: as above; details: 10 µM; treatment time 24 h; reporter: TCF4/Wnt
In short: as §1

SW480 [11] = test: as above; details: 10 µM; treatment time 24 h; reporter: 7TFP
In short: as §1

| Structure (SMILES) | cell viability (DLD1 [1]; reporter: 7TFP) | cell viability (DLD1 [1]; reporter: TCF4/Wnt) | cell viability (HCT116 [2]) | cell viability (SW480 [3]) | cell viability (DLD1 [4]) | cell viability (HCT116 [5]) | cell viability (SW480 [6]) | TCF/Wnt firefly luciferase reporter signal (DLD1 [7]) | TCF/Wnt firefly luciferase reporter signal (SW480 [8]) | TCF/Wnt firefly luciferase reporter signal (DLD1 [9]; reporter: 7TFP) | TCF/Wnt firefly luciferase reporter signal (DLD1 [9]; reporter: TCF4/Wnt) | TCF/Wnt firefly luciferase reporter signal (HCT116 [10]) | TCF/Wnt firefly luciferase reporter signal (SW480 [11]) |
| --- | --- | --- | --- | --- | --- | --- | --- | --- | --- | --- | --- | --- | --- |
| O=C(NOC[C@H](O)CO)c1ccc(F)c(F)c1Nc1ccc(I)cc1F | 1.25 ± 0.064 | 1.05 ± 0.014 | 0.907 ± 0.058 | 1.11 ± 0.028 | 1.1 ± 0.064 | 0.895 ± 0.05 | 1.03 ± 0.05 | 1.34 ± 0.22 | 1.47 ± 0.071 | 1.62 ± 0.17 | 1.28 ± 0.26 | 1.06 ± 0.028 | 1.75 ± 0.092 |
| Cc1cc(Nc2cc(N3CCN(C)CC3)nc(Sc3ccc(NC(=O)C4CC4)cc3)n2)n[nH]1 [VX-680 (MK-0457, Tozasertib)] | 1.12 ± 0.18 | 0.975 ± 0.078 | 1.02 ± 0.028 | 1.16 ± 0.021 |  |  |  |  |  | 0.773 ± 0.0014 | 0.776 ± 0.057 | 1.56 ± 0.13 | 1.11 ± 0.23 |
| Cc1ccc(C(=O)Nc2ccc(CN3CCN(C)CC3)c(C(F)(F)F)c2)cc1C#Cc1cnc2cccnn12 | 0.835 ± 0.055 | 0.8 ± 0.0099 | 0.631 ± 0.14 | 1.01 ± 0.16 |  |  |  |  |  | 0.285 ± 0.064 | 0.466 ± 0.0028 | 0.292 ± 0.12 | 0.668 ± 0.098 |
| CCN(CC)CCCCNc1ncc2cc(-c3cc(OC)cc(OC)c3)c(NC(=O)NC(C)(C)C)nc2n1 | 0.835 ± 0.052 | 1.01 ± 0.028 | 1.055 ± 0.0071 | 1.1 ± 0.071 |  |  |  |  |  | 0.702 ± 0.073 | 0.698 ± 0.073 | 0.781 ± 0.058 | 1.04 ± 0.18 |
| O=c1cc(N2CCOCC2)oc2c(-c3ccccc3)cccc12 | 1 ± 0.092 | 1.065 ± 0.0071 | 1.11 ± 0.021 | 0.963 ± 0.033 |  |  |  |  |  | 1.11 ± 0.078 | 1.15 ± 0.21 | 1.62 ± 0.3 | 1.15 ± 0.05 |
| COc1cc2ncnc(Nc3ccc(O)c(Br)c3)c2cc1OC | 1.04 ± 0.13 | 0.98 ± 0.029 | 1.13 ± 0.28 | 1.01 |  |  |  |  |  | 1.11 ± 0.021 | 0.832 ± 0.11 | 1.11 ± 0.17 | 1.17 ± 0.014 |
| CC(C)(C)c1cc(/C=C(\C#N)C(N)=S)cc(C(C)(C)C)c1O [Tyrphostin AG 879 (AG 879)] | 0.851 ± 0.1 | 0.911 ± 0.098 | 0.979 ± 0.1 | 0.844 ± 0.018 |  |  |  |  |  | 0.707 ± 0.12 | 1.04 ± 0.042 | 0.791 ± 0.12 | 0.878 ± 0.041 |
| CCS(=O)(=O)c1cccc(-c2cc(C(=O)NC3CCN(C)CC3)c(C)c3[nH]c4ncc(C)cc4c23)c1 | 1.06 ± 0.071 | 1.1 ± 0.057 | 0.522 ± 0.23 | 0.965 ± 0.026 |  |  |  |  |  | 1.25 ± 0.078 | 1.215 ± 0.0071 | 0.565 ± 0.24 | 0.834 ± 0.1 |
| O=c1c(O)c(-c2ccc(O)c(O)c2)oc2cc(O)cc(O)c12 [Quercetin (Sophoretin)] | 1.19 ± 0.035 | 1.02 ± 0.046 | 1.23 ± 0.092 | 0.92 ± 0.013 |  |  |  |  |  | 1.07 ± 0.014 | 1.04 ± 0.035 | 1.16 ± 0.071 | 0.978 ± 0.073 |
| O=C(NOCC(O)CO)c1cc(Br)c(F)c(F)c1Nc1ccc(I)cc1F (stereo not given) | 1.17 ± 0.12 | 0.96 ± 0.13 | 0.891 ± 0.047 | 1.19 ± 0.028 |  |  |  |  |  | 1.72 ± 0.38 | 1.47 ± 0.16 | 1.95 ± 0.47 | 2.33 ± 0.064 |
